Test results: PubChem BioAssay (NCATS)
Results filed as inconclusive are left out. Calls of active or inactive are those of the source. Calls follow the shape of the dose curve; as a rule, active = well fitted inhibition curve with a large enough effect; inconclusive = small, poorly fitted or top-dose-only effect; inactive = no such curve, though single readings can be large or run the other way.

Experiment: qHTS Screen of the MIPE 4.0 Collection Against Ewings Sarcoma (RDES) (AID 1259252); also: nearly all actives have a fitted effect of over 35% in size
Conditions: RD-ES Ewing sarcoma viability, CellTiter-Glo, 48 h; series mostly up to 45.8 µM
From the text: There is a large unmet medical need for treatments for Ewing sarcoma, a pediatric sarcoma. We sought to identify compounds that inhibited Ewing sarcoma cells in vitro with the goal to then test promising drugs in two drug combinations in vitro to look for synergistic drug combinations. Promising combinations would then proceed to additional validation, including in vivo testing.
Using the NCATS developed oncology compound library called the Mechanism of Interrogation Plate (MIPE), four Ewing sarcoma cell lines were evaluated (TC32, TC71, RDES, EW8). Compounds, in a 12-point titration series, were incubated with cells for 48 hours and the read out was cell viability (CellTiter-Glo from Promega). These initial experiments were used to select appropriate concentrations of each single agent for subsequent two-drug matrix combinations such that the concentrations in the matrices would span both activity and non-activity.
Cells, in the log phase of growth, were seeded in 5 uL of RPMI plus 5% FBS, […] L-glutamine, 100 U/ml penicillin and 100 ug/ml streptomycin into 1536-well solid-bottom white tissue culture treated Greiner Bio One Plates (789173-F) using a MultiDrop Combi (Thermofisher Scientific) dispenser and a small sterile cassette. One column was media alone to be used as a :"no cells" control. The plates were then covered with sterilized stainless steel gasketed lids from Kalypsys. After allowing cells to attach for 4 hours, 23 nL of test compound or control (negative control DMSO and positive control 9.2 uM Bortezomib-final) were added from a 1536-well polypropylene compound source plate to each well using a 1536 head pin tool from Kalypsys. Cells were then incubated for 48 hours at 37C, 95% relative humidity and 5% CO2. After 48 hours, plates were removed from the incubator and 3 uL of CellTiter-Glo (Promega) was added using an Aurora Flying Reagent Dispenser Bioraptor. Plates were incubated at room temperature for 10 minutes prior to reading the luminescence on the Viewlux (PerkinElmer). The relative luciferase units are used to calculate the percent activity using the activity of DMSO in the cells and no cells columns for normalization of no inhibition and full inhibition respectively.
Potency is read from the fitted curve at half-maximal effect.

SMILES | Potency
COC(=O)Nc1ccc(-c2nc(N3CCOCC3)c3cnn(C4CCN(C(=O)OC)CC4)c3n2)cc1 | 0.0372 µM (active)
Cc1cc2c(cc1C1(c3ccc(C(=O)O)cn3)CC1)C(C)(C)CCC2(C)C | inactive
CN(C)c1ccc(-c2nc3ncc(Cl)c(N4CCN(CC(=O)Nc5nccs5)CC4)c3[nH]2)cc1 | 20.9 µM (active)
O=c1[nH]c(=O)n([C@H]2C[C@@H](O)[C@@H](CO)O2)cc1I | inactive
O=C(O)CCC=CCC[C@@H]1[C@H](N2CCCCC2)[C@@H](O)C[C@@H]1OCc1ccc(-c2ccccc2)cc1 | inactive
COc1cc([C@@H]2c3cc4c(cc3[C@@H](O[C@@H]3O[C@@H]5CO[C@@H](C)O[C@@H]5[C@H](O)[C@@H]3O)[C@H]3COC(=O)[C@H]23)OCO4)cc(OC)c1O | 1.05 µM (active)
C[C@H](c1ccc(F)cc1CCCC(=O)O)N(c1cc(F)ccc1F)S(=O)(=O)c1ccc(Cl)cc1 | 18.7 µM (active)
O=C(NC[C@H](O)CO)c1ccncc1Nc1ccc(I)cc1F | 18.7 µM (active)
COc1cc(Nc2nc3ccccc3nc2NS(=O)(=O)c2ccc(NC(=O)c3ccc(C)c(OC)c3)cc2)cc(OC)c1 | 18.7 µM (active)
COc1ccc(CCC(=O)Nc2nc3ccc(Cl)cc3s2)cc1OC | 20.9 µM (active)
NCC1CCC(C(=O)O)CC1 (stereo not given) | inactive
Oc1ccc(C=Cc2cc(O)cc(O)c2)cc1 | 18.7 µM (active)
OCCn1cc(-c2ccc3c(c2)CCC3=NO)c(-c2ccncc2)n1 | 26.4 µM (active)
COc1ccc(-c2ccc3ncc4c(c3c2)n(-c2ccc(N3CCNCC3)c(C(F)(F)F)c2)c(=O)n4C)cn1 | 0.0469 µM (active)
CC1=C(CC(=O)O)c2cc(F)ccc2C1=Cc1ccc(S(C)=O)cc1 (stereo not given) | 1.18 µM (active)
C[C@]12C=CC(=O)C=C1CC[C@@H]1[C@@H]2[C@@H](O)C[C@@]2(C)[C@@H]1CC[C@]2(O)C(=O)CO | inactive
CC(C)N(CCCNC(=O)Nc1ccc(C(C)(C)C)cc1)C[C@H]1O[C@@H](n2cc(Br)c3c(N)ncnc32)[C@H](O)[C@H]1O | 23.5 µM (active)
O=C(O)c1nc(=O)[nH]c(=O)[nH]1 | inactive
CN[C@H]1[C@@H](O[C@@H]2[C@H](O[C@@H]3[C@@H](O)[C@@H](O)[C@@H](N=C(N)N)[C@@H](O)[C@@H]3N=C(N)N)O[C@H](C)[C@@]2(O)C=O)O[C@@H](CO)[C@@H](O)[C@H]1O | inactive
CN(C)c1ccccc1CN1CCCN(Cc2ccccc2N(C)C)C1c1ccncc1 | 20.9 µM (active)

SMILES | Potency
CC1=C[C@@H]2[C@@H]([C@@H](O)C[C@@]3(C)[C@H]2C[C@@H](C)[C@]3(O)C(=O)CO)[C@@]2(C)Cc3cnn(-c4ccccc4)c3C=C12 | 23.5 µM (active)
CCc1cc(-c2n[nH]c(C)c2-c2ccc3c(c2)OCCO3)c(O)cc1O | 9.35 µM (active)
OC[C@H]1O[C@@H](Oc2ccc(O)cc2)[C@H](O)[C@@H](O)[C@H]1O | inactive
OC[C@H]1O[C@@H](O[C@H]2[C@@H](O)[C@@](O)(CO)O[C@@H]2CO)[C@H](O)[C@@H](O)[C@@H]1O | inactive
Cc1cn([C@@H]2C[C@@H](O)[C@H](CO)O2)c(=O)[nH]c1=O | inactive
O=C(CCCN1CCN(c2ccc(F)cc2)CC1)NC1c2ccccc2CSc2ccccc21 (stereo not given) | 14.8 µM (active)
CCOc1ccccc1N=Nc1c(C)[nH]n(-c2nc(-c3ccccc3)cs2)c1=O | 16.6 µM (active)
CC=C(C(=CC)c1ccc(O)cc1)c1ccc(O)cc1 | 20.9 µM (active)
CCC(=C(CC)c1ccc(O)cc1)c1ccc(O)cc1 | 23.5 µM (active)
NC(=O)c1noc([C@H](CCCC2CCCCC2)CC(=O)NO)n1 | 8.33 µM (active)
COC(=O)[C@H](c1ccccc1Cl)N1CCc2sccc2C1 | inactive
COc1cc(N2CCN(C)CC2)ccc1Nc1nc(N)c(C(=O)c2c(Cl)cccc2Cl)s1 | 13.2 µM (active)
CNC(=O)[C@H](CC1=CN=C2C=CCC=C12)NC(=O)[C@@H](CC(=O)NO)CC(C)C | inactive
CC1(C)C(N(O)C(=O)Nc2ccc(Cl)cc2)N(c2ccc(Cl)cc2)C(=O)N1CC(=O)NN=CC=Cc1ccc([N+](=O)[O-])o1 (stereo not given) | 26.4 µM (active)
O=C1C(CCC(O)c2ccc(F)cc2)C(c2ccc(O)cc2)N1c1ccc(F)cc1 (stereo not given) | inactive
C[C@@H]1[C@H](C)CC[C@]2(C(=O)O)CC[C@]3(C)C(=CC[C@@H]4[C@@]5(C)CC[C@H](O)C(C)(C)[C@H]5CC[C@]43C)[C@@H]12 | 2.7 µM (active)
NC[C@H]1O[C@H](O[C@@H]2[C@@H](O)[C@@H](O[C@H]3O[C@H](CO)[C@@H](O)[C@H](N)[C@@H]3O)[C@H](N)C[C@@H]2N)[C@H](O)[C@@H](O)[C@H]1O | inactive
CC(=O)Nc1cccc(-n2c(=O)n(C3CC3)c(=O)c3c(Nc4ccc(I)cc4F)n(C)c(=O)c(C)c32)c1 | 20.9 µM (active)
CCCCC[C@H](O)C=C[C@H]1[C@H](O)CC(=O)[C@H]1CCCCCCC(=O)O | inactive
CCCC1OC2C[C@@H]3[C@H]4CCC5=CC(=O)C=C[C@]5(C)[C@H]4C(O)C[C@]3(C)[C@]2(C(=O)CO)O1 (stereo not given in full) | inactive
